From PubChem BioAssay
This is a sample that favours compounds with a hit; in the whole collection about 3.5% have one here.
FBW7 act = activators of human E3 ligase FBW7. normalized activity (activation), % at 26.1 µM. AlphaScreen FBW7–phospho-cyclin E peptide binding, activator screen. AID 1259310. Q969H0. hit rate 0.13% among 650,000; in the data active = normalized activity above about 1.9%;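 also: purified mutant Fbw7 with reduced substrate affinity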
MITF inh = inhibitors of human MITF. AID 1259374. O75030. inhibition, % at 2.6 µM. hit rate 0.91% among 650,000. AlphaScreen MITF homodimerization, bead proximity signal; in the data active = inhibition above about 50%;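 also: 0% = vehicle wells with protein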
TEAD-YAP inh = TEAD-YAP interaction inhibition. hit rate 1.4% among 640,000. HEK-TIYL cells, TEAD-Gal4/YAP UAS-luciferase luminescence. inhibition, % at 9.12 µM; in the data active = inhibition above about 32%;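 also: 0% = median of test compound wells and 100% = reference inhibitor wells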
GPR151 ag = activates the human receptor GPR151 | activation, % at 11.2 µM | Q8TDV0 | PathHunter beta-arrestin GPR151 cells, luminescence | hit rate 1% among 650,000 | AID 1508602; in the data active = activation above about 4.9%;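 also: 0% = median of compound wells and 100% = cells with positive control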
Target sequence (Q8TDV0 whole entry, looked up): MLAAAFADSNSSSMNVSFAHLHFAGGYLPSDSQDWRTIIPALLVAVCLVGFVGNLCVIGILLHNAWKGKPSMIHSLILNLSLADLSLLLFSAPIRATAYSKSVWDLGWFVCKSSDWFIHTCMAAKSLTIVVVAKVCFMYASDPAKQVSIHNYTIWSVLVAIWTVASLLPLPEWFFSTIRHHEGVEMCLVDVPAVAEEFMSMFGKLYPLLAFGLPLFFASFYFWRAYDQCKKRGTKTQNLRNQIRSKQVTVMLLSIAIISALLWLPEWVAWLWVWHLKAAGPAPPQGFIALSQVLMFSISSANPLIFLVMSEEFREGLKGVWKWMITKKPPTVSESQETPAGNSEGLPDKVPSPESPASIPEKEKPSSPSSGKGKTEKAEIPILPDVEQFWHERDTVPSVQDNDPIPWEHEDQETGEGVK
MITF inh conf = human MITF inhibition, confirmation; shares compounds with MITF inh; inhibition, % at 2.6 µM; AlphaScreen MITF homodimerization, biotin/His-MITF beads; hit rate 16% among 4,700;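 active = inhibition above a cutoff derived from the DMSO control wells, cut at about 28% in these data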;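 also: 0% = MITF dimer wells with DMSO only; inhibitors lower the bead chemiluminescence by keeping MITF from dimerizing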
AlphaScreen DR = optically interferes with AlphaScreen signal in dose response. IC50, µM. shares compounds with MITF inh. AlphaScreen optical interference counterscreen, cell-free. AID 1259373. hit rate 6% among 480; call rule not given here
AlphaScreen intf2 = counter-screen: compounds optically interfering with AlphaScreen. LysRS AlphaScreen counterscreen, signal interference, triplicate. shares compounds with MITF inh. hit rate 7.6% among 4,700. AID 1259376. inhibition, % at 2.6 µM;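 active = inhibition above a cutoff derived from the DMSO control wells, cut at about 30% in these data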
An asterisk follows results filed as active.

Screening Cc1ccc(-c2nnc(Nc3ccc(Cl)c(Cl)c3)c3ccccc23)cc1S(=O)(=O)NCCO returned FBW7 act 0, MITF inh 89*, TEAD-YAP inh -10, GPR151 ag -1, MITF inh conf 3 and AlphaScreen intf2 8.
Screening C/C(=N\N1CCOCC1)c1ccc(-n2ccnc2)cc1 returned FBW7 act 0, MITF inh 76*, TEAD-YAP inh -3, GPR151 ag 0, MITF inh conf 8 and AlphaScreen intf2 -2.
`Cc1ccc(-c2ncn(-c3ccc(Nc4cc(-n5cnc(Nc6ccccc6)n5)c(F)cn4)cc3)n2)cn1` gave FBW7 act 0, MITF inh 91*, TEAD-YAP inh -4, GPR151 ag -1, MITF inh conf 52*, AlphaScreen DR >6.5 and AlphaScreen intf2 -10.
Cc1ccccc1C(=O)Nc1cc([N+](=O)[O-])ccc1Cl was read as FBW7 act 0, MITF inh -4, TEAD-YAP inh 0 and GPR151 ag 1.
`O=C(COc1ccc([N+](=O)[O-])cc1)N/N=C/c1cccc(Br)c1` gave FBW7 act 0, MITF inh -15, TEAD-YAP inh -1 and GPR151 ag 1.
CC(C)[C@@H]1NC(=O)[C@H]2CN(C(=O)NC3CCCCC3)CCN2C1=O was read as FBW7 act 0, MITF inh 71*, TEAD-YAP inh -3, GPR151 ag 1, MITF inh conf 68*, AlphaScreen DR >6.5 and AlphaScreen intf2 -12.
For COc1cccc(CN2CCN(Cc3ccc(C(F)(F)F)cc3)CC2)c1 the results were FBW7 act 0, MITF inh 81*, TEAD-YAP inh -11, GPR151 ag 0, MITF inh conf 7 and AlphaScreen intf2 13.
Screening CCS(=O)(=O)N1CCN(CC(=O)c2ccco2)CC1 returned FBW7 act 0, MITF inh 56*, TEAD-YAP inh 5, GPR151 ag 2, MITF inh conf 8 and AlphaScreen intf2 23.
Screening Cc1ccc(N2CCN(C(=O)Cn3nnnc3CN3CCCCCC3)C(C)C2)cc1 (stereo unspecified) returned FBW7 act 0, MITF inh 12, TEAD-YAP inh 0 and GPR151 ag -1.
`Cc1ccc(NC(=O)CCS(=O)(=O)c2ccc3c(c2)SC(C)C(=O)N3)c(C)c1` (stereo unspecified) gave FBW7 act 0, MITF inh 12, TEAD-YAP inh -4 and GPR151 ag 0.
Cc1sc(NC(=O)c2ccc(S(=O)(=O)N(C)c3ccccc3)cc2)nc1-c1ccccc1 was read as FBW7 act 0, MITF inh 0, TEAD-YAP inh 2 and GPR151 ag 3.
Screening COc1cc(CN2CCN(C3CCC(c4ccccc4)CC3)CC2)cc(OC)c1OC (stereo unspecified) returned FBW7 act 0, MITF inh 69*, TEAD-YAP inh 4, GPR151 ag -1, MITF inh conf 6 and AlphaScreen intf2 -7.
For Cc1ccn2c(C(=O)N/N=C\c3ccccc3[N+](=O)[O-])c(C)nc2c1 the results were FBW7 act 0, MITF inh -6, TEAD-YAP inh -4 and GPR151 ag 0.
Screening O=[N+]([O-])c1ccccc1S(=O)(=O)N1CCN(Cc2ccc(Cl)cc2)CC1 returned FBW7 act 0, MITF inh 73*, TEAD-YAP inh 4, GPR151 ag -1, MITF inh conf 16 and AlphaScreen intf2 13.
Screening Cc1ccc(S(=O)(=O)C(CNC(=O)c2ccco2)c2cccs2)cc1 (stereo unspecified) returned FBW7 act 1, MITF inh 95*, TEAD-YAP inh -5, GPR151 ag 1, MITF inh conf 83*, AlphaScreen DR >6.6 and AlphaScreen intf2 5.
`c1ccc(CN2CCN(C3CCCC3)CC2)cc1` gave FBW7 act 0, MITF inh 75*, TEAD-YAP inh 15, GPR151 ag 0, MITF inh conf -5 and AlphaScreen intf2 -10.
CO/N=[N+]([O-])/C=C/c1cccc2ccccc12 was read as FBW7 act 0, MITF inh 9, TEAD-YAP inh -14 and GPR151 ag -1.
CC1(C)C(=O)OC2(c3ccc(Cl)cc3)C1OC(=O)C2(C)C (stereo unspecified) was read as FBW7 act 0, MITF inh 0, TEAD-YAP inh 8 and GPR151 ag 1.
COc1ccc(CN2CCC(N3CC(C)OC(C)C3)CC2)c(OC)c1 (stereo unspecified) was read as FBW7 act 0, MITF inh 95*, TEAD-YAP inh 10, GPR151 ag 0, MITF inh conf -17 and AlphaScreen intf2 -4.
Screening COCCNCCCCOc1ccc(OCc2ccccc2)cc1 returned FBW7 act 0, MITF inh 66*, TEAD-YAP inh -28, GPR151 ag -1, MITF inh conf 11 and AlphaScreen intf2 15.
Clc1cccc(CN2CCN(C3CCCCCC3)CC2)c1 was read as FBW7 act 0, MITF inh 69*, TEAD-YAP inh 1, GPR151 ag -1, MITF inh conf -5 and AlphaScreen intf2 -6.
`O=C(CNC1CCCC1)Nc1ccc(CN2CCCCC2)cc1` gave FBW7 act 0, MITF inh 65*, TEAD-YAP inh -6, GPR151 ag 1, MITF inh conf 3 and AlphaScreen intf2 16.
`COc1cccc(C(=O)NNC(=O)c2ccc(N)cc2)c1` gave FBW7 act 0, MITF inh 0, TEAD-YAP inh 1 and GPR151 ag 1.
O=C(N/N=C/c1cccnc1)C12CC3CC(CC(C3)C1)C2 was read as FBW7 act 0, MITF inh -5, TEAD-YAP inh -10 and GPR151 ag 1.
For CCS(=O)(=O)N1CCN(Cc2nc3ccc(OC)cc3[nH]2)CC1 the results were FBW7 act -1, MITF inh 62*, TEAD-YAP inh -7, GPR151 ag -2, MITF inh conf 14 and AlphaScreen intf2 22.
Screening COc1cccc(C(=O)N2CCN(Cc3ccccc3Br)CC2)c1 returned FBW7 act 0, MITF inh 65*, TEAD-YAP inh -5, GPR151 ag 1, MITF inh conf 7 and AlphaScreen intf2 16.
`COc1cc(Nc2cc(C)nc(N3CCc4ccccc4C3)n2)cc(OC)c1OC` gave FBW7 act 0, MITF inh 5, TEAD-YAP inh 3 and GPR151 ag 2.
For COc1ccc(C2OC(=O)C(C)=C(OC(=O)c3ccccc3)C2(C)C)cc1OC (stereo unspecified) the results were FBW7 act 0, MITF inh 6, TEAD-YAP inh 4 and GPR151 ag -1.
